The list is not random: actives were taken first. Their share in the collection is about 19%.
Shiga toxin inh: blocks Shiga toxin action in Vero cells. Vero cells, Shiga toxin protein synthesis inhibition reporter. inhibition, % at 38.7 µM. hit rate 9.2% among 290,000. AID 2315; in the data active = inhibition mostly above about 28%, no sharp cut-off; inactive = mostly below about 43%; note: 0% is about no effect
Cycloheximide cs: counter-screen for Shiga toxin inhibitors: cycloheximide protein synthesis inhibition | cell reporter, cycloheximide protein synthesis inhibition counterscreen | max response, % | hit rate 12% among 300,000 | AID 2314; in the data active = max response mostly above about 13%, no sharp cut-off; inactive = mostly below about 14%; note: read at 38.3 µM for the half of the compounds with a filed dose; 0% is about no effect
AMA1-RON2 inh: AMA1-RON2 (P. falciparum) interaction inhibition; AID 720542; hit rate 0.2% among 360,000; Potency, µM (doses to about 58.2 µM), for the others: at the highest dose activity change, negative = inhibition, hits mostly inhibitors; AlphaScreen AMA1-biotinylated RON2 peptide binding;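 note: potency is the fitted concentration of half-maximal effect; 0% = vehicle wells and -100% = peptide control; nearly all actives have a fitted effect of over 45% in size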
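AMA1 (3D7) with his tag at 25 nM final met compounds first, then biotinylated RON2 peptide at 25 nM; detection used donor plus acceptor beads, 10 µg/mL apiece, read by AlphaScreen after 30 min at room temperature.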
Pf growth 48h: P. falciparum growth inhibition at 48 hours (one generation); P. falciparum luciferase growth in erythrocytes, 48 h; Potency, µM (top dose mostly 28.7 µM), for the others: at the highest dose activity change, negative = inhibition, hits mostly inhibitors; hit rate 5.9% among 310,000; note: potency is the fitted concentration of half-maximal effect; % is set by controls: 0 for no effect and ±100 for the full control effect
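Luciferase-expressing parasites in RBCs, 2% Hct / 0.1% parasitemia final; RPMI 1640 + 0.5% Albumax; 37 C, 5% CO2, one generation; luminescence read-out, lower signal = inhibition.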
SARS PLpro yeast: blocks SARS-CoV papain-like protease in a yeast assay | S. cerevisiae expressing SARS-CoV PLpro, growth rescue | Potency, µM (top dose mostly 32.9 µM), without a hit: at the top dose activity, positive = growth rescue, most hits filed as activators | hit rate 0.19% among 330,000 | AID 485353; calls by dose curve; note: potency is the fitted concentration of half-maximal effect; 0% is about no effect; nearly all actives have a fitted effect of over 55% in size
Pf growth 96h: P. falciparum growth inhibition at 96 hours; Potency, µM (doses to about 28.7 µM), without a hit: top-dose activity change, negative = inhibition, hits mostly inhibitors; P. falciparum luciferase reporter growth, 96 h; hit rate 6.9% among 320,000; note: potency is the fitted concentration of half-maximal effect; % is set by controls: 0 for no effect and ±100 for the full control effect
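Delayed-death screen, second-generation endpoint: infected erythrocytes, 2% hematocrit, 0.05% parasitemia final; 96 hours at 37 C, 5% CO2; luciferase detection reagent; luminescence decrease equals reduced growth.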
The depositor's hits bear a star; ? = inconclusive; nt = not tested or not shown; [ ] = remark or other dose. Unless noted, calls come from the whole dose curve; as a rule, active = well fitted curve in the direction sought with a large enough effect; inconclusive = small, poorly fitted or top-dose-only effect, or another doubt; inactive = no such curve, though single readings can be large; an effect the other way counts as inactive or inconclusive.

SMILES	Shiga toxin inh	Cycloheximide cs	AMA1-RON2 inh	Pf growth 48h	SARS PLpro yeast	Pf growth 96h
CCOC(=O)CCCCC(=O)c1[nH]c(=O)[nH]c1Cn1cnc2ccccc21	-6	-2	38µM*	-7%	3%	nt
Cc1ccc(-c2c(C)sc3nc(CN4CCN(CC(=O)NC5CC5)CC4)[nH]c(=O)c23)cc1	nt	nt	36%	10µM*	-4%	?
O=C(Nc1ccc2c(c1)nc1n2CCOC1)c1ccco1	73*	33*	18%	144%	-3%	72%[5.75 µM]
COc1ccc(CCNC(=O)Nc2nc(C(N)COCc3ccccc3)cs2)cc1OC (stereo unspecified)	nt	nt	23%	nt	nt	nt
COC(=O)c1cc(OC)c(OC)cc1NC(=O)c1ccc(C)cc1	-11	-1	36%	nt	8%	-21%
COc1cc(-c2cc3nc4ccccc4n3c(N)c2C#N)cc(OC)c1OC	-4	2	12%	38%	-6%	?
O=C(Nc1nc(-c2ccccn2)cs1)c1ccc(S(=O)(=O)N2CCCCC2)cc1	-2	-2	nt	3.3µM*	-3%	2.3µM*
O=C(CSc1nc2ccccc2n1CC(=O)N1CCCC1)Nc1nccs1	17	-2	-4%	-2%	1%	2.6µM*
CCc1ccc(C(=O)/C=C2\Sc3ccccc3NC2=O)cc1	88*	50*	91%	69%	-23%	37%
COc1cc(N=Nc2ccc(Br)cc2)cc(C=O)c1O	nt	nt	5%	nt	nt	nt
N#C/C(=N\Nc1ccc(Cl)cc1)C(=O)c1ccsc1	53*	31*	-25%	45%	-5%	31%
CCOC(=O)c1c(C)oc2c1c1c(c3ccccc32)OCN(Cc2cccnc2)C1	131*	77*	18%	?	-21%	?
Cc1cccc(-n2cnc3cc(C(=O)N4CCCCC4)ccc32)c1	100*	41*	5%	1%	-3%	nt
O=C(CN1C(=O)/C(=C/c2ccccc2)SC1=S)NC1CCS(=O)(=O)C1 (stereo unspecified)	-5	-1	3%	23%	?	18%
CCC1=C(OC(=O)N(CC)CC)N2C(=O)OC(=NCC3CC3)[C@]2(Cc2ccccc2)[C@H]2C1=CC[C@H]1C(=O)N(c3ccccc3)C(=O)[C@H]12	-3	-4	-14%	2.6µM*	1%	2.9µM*
O=C(NCc1cccnc1)c1cccc(Cl)c1	-12	-1	-3%	-12%	-2%	?
C#CC[N+](C)(C)C(C#Cc1ccccc1)CC=C (stereo unspecified)	-12	-4	5%	9.3µM*	-5%	5.9µM*
CC(C)c1ccc(NC(=S)NNC(=O)c2cccs2)cc1	72*	42*	87%	20%	0%	-11%[1.15 µM]
Cc1ccc(/C(=N\O)c2oc3c(C)c4oc(=O)cc(C)c4cc3c2C)cc1	21	-3	-3%	?	-20%	9.3µM*
Cc1cccc(Cn2ncc(Cl)c(Cl)c2=O)c1	32	24*	3%	16%	-19%	9%
CN1CCc2c(sc(NC(=O)C3CCCN3S(=O)(=O)c3ccc(Cl)s3)c2C(N)=O)C1 (stereo unspecified)	nt	nt	-8%	?	5%	?
N#Cc1cccc(S(=O)(=O)NCCOc2ccccc2F)c1	nt	nt	-12%	8%	-1%	16%
CCOc1ccc(-c2nnc(SCC(=O)NC3CC3)o2)cc1	nt	nt	5%	?	1%[6.58 µM]	?
Cc1ccc(C(=O)CCC(=O)Nc2ccc(Cl)c(S(=O)(=O)Nc3cccc(Cl)c3)c2)cc1	-15	-1	-4%	5%	-9%	31%
CCOc1ccc(OCCCC(=O)ON=C(N)c2ccccc2Cl)cc1	nt	nt	21%	?	-4%	8%
SMILES	Shiga toxin inh	Cycloheximide cs	AMA1-RON2 inh	Pf growth 48h	SARS PLpro yeast	Pf growth 96h
CCn1c(SCC(=O)Nc2ccc(N3CCOCC3)cc2)nnc1-c1ccco1	nt	nt	2%	-1%	2%	10µM*
COC(=O)c1ccccc1NC(=O)COc1ccc(S(=O)(=O)NC(C)C)cc1	-1	-1	-1%	?	0%	10%
COc1cccc(CN2CCNC(=O)C2CC(=O)NCCCN2CCCC2=O)c1 (stereo unspecified)	-1	-2	8%	-2%	4%	-33%
COc1ccc(CCNc2c3ccccc3nc3ccccc23)cc1OC	36	9	6%	1.5µM*	-6%	1.9µM*
O=C(CSc1nncn1-c1ccccc1)Nc1ccccc1	-4	-3	6%	37%	2%	?
CC(C)N1C(=O)c2ccccc2NC(=O)C1C(=O)NCc1cccc(C(F)(F)F)c1 (stereo unspecified)	nt	nt	-3%	nt	nt	nt
COc1cccc(C2c3[nH]c4ccccc4c3C[C@H]3C(=O)N(C4CCN(Cc5ccccc5)CC4)CC(=O)N23)c1 (stereo partly specified)	-5	-2	-25%	4.7µM*	1%	3.7µM*
CCCCn1c(=N)n(CC(=O)c2ccc(Br)s2)c2ccccc21	-21	-5	-4%	10µM*	0%	12µM*
COc1cc(C(C)=O)ccc1OCC(=O)NCC(c1ccc(F)cc1)N1CCOCC1 (stereo unspecified)	nt	nt	1%	nt	2%	nt
Cc1ccc(-c2onc3ccc(C=O)cc23)cc1	99*	59*	1%	nt	-7%	194%
Cc1nc2ccccc2n1Cc1ccccc1	nt	-1	10%	-1%	1%	?
Cc1cc(C)n2nc(SCC(=O)NC3(C#N)CCCCC3)nc2n1	nt	nt	-14%	nt	nt	nt
Cc1cc(N)n(-c2ccc(C)c(C)c2)n1	62*	27*	-23%	52%	2%	-31%
CC(C)(C)C(=O)CSc1ccc(S(=O)(=O)N2CCN(Cc3ccccc3)CC2)cn1	nt	nt	-8%	?	-2%	?
CC(C)(C)S(=O)N1Cc2cc(C(=O)NCC(F)(F)F)nc(-c3cccc(-c4cccc(F)c4)c3)c2[C@H]1CCO (stereo partly specified)	nt	nt	-4%	nt	nt	nt
Clc1ccccc1CSc1nc2ccncc2[nH]1	66	21*	10%	nt	-9%	?
CC(O)CCc1ccc(O)cc1 (stereo unspecified)	-7	-1	-2%	3%	1%	4%
CCOC(=O)c1sc(=S)n(-c2ccc(Cl)cc2)c1SC	-6	-2	-17%	?	5%	0.93µM*
COC(=O)C1=C(c2ccc(-c3ccccc3)c(F)c2)C[C@@H]2CC[C@H]1N2C(=O)N1CCC(O)CC1	nt	nt	-5%	?	9%	?
Cc1nc2cc(NC(=O)Nc3nccs3)ccc2n1C	35*	22*	3%	121%	1%	nt
O=C(c1ccccc1)C(Nc1cccc([N+](=O)[O-])c1)c1ccccc1 (stereo unspecified)	nt	nt	-4%	nt	nt	nt
CSc1ccc(/C=C/c2ccc3cccc(O)c3n2)cc1	115*	44*	46%	-19%	-24%	-26%
Cc1c(NC(=O)CN2CCN(c3cccc(Cl)c3)CC2)c(=O)n(-c2ccccc2)n1C	-10	-3	40%	15%	0%	?
